The source made the active and inactive calls. How the source made its calls: active means hit-call score of the fitted dose curve at least 0.9, where 1 is the maximum; inactive means score below 0.9.
Assay: CCTE_Mundy_HCI_hNP1_Casp3_7: CCTE's Caspase-Glo 3/7 Assay in human neuroprogenitor cells for Apoptosis, Mundy Lab (AID 2284240)
Method: CCTE_Mundy_HCI_hNP1_Casp3_7 is a multiplexed, cell-based-readout assay that uses neural stem cells derived from a neuroepithelial cell lineage of WA09 embryonic cells with measurements taken at […] after chemical dosing in a microplate: 96-well plate.CCTE_Mundy_HCI_hNP1_Casp3_7 is one component of the CCTE_Mundy_HCI_hNP1_Casp3_7 assay. It measures apoptosis related to caspase activation using Luminescent Reporter.Data from the assay component CCTE_Mundy_HCI_hNP1_Casp3_7 was analyzed at the endpoint CCTE_Mundy_HCI_hNP1_Casp3_7_gain in the positive analysis fitting direction relative to DMSO as the negative control and baseline of activity. Using a type of viability reporter, gain -of-signal activity can be used to understand viability effects.
Human neural progenitor cells (hNP1) were obtained as cryopreserved cells from ArunA Biomedical, Athens Georgia. Cells are plated on pre-coated poly-L-ornithine/laminin clear bottom and opaque 96 well plates (day 0). Plates are placed in a 37 °C, 5% CO2 incubator for 40 to 44 hours at which time plates are removed from the incubator and 10 uL of a freshly made chemical solution is added to each well. Apoptosis was measured based on detection of activated caspase-3/7 using the Caspase-Glo 3/7 assay kit (Promega). Twenty-four hours after chemical treatment, 50ul of Caspase-Glo 3/7 assay buffer was added to each well and the plate incubated for 30min at room temperature. Luminescence was then recorded in each well using a FLUOstar Optima plate reader.

Row | SMILES | outcome
1 | OCC(F)(F)C(F)(F)C(F)(F)F | inactive
2 | OCCCC(F)(F)C(F)(F)C(F)(F)C(F)(F)C(F)(F)C(F)(F)C(F)(F)F | inactive
3 | C=C(C)C(=O)OCC(F)(F)C(F)(F)C(F)(F)F | inactive
4 | O=C(O)C(F)(F)C(F)(F)OC(F)(F)F | inactive
5 | FC(F)(F)C(F)(F)C(F)(F)C(F)(F)C(F)(F)C(F)(F)CC1CO1 (centres undefined) | inactive
6 | O=C(CC(=O)C(F)(F)C(F)(F)F)C(F)(F)F | inactive
7 | FC(F)(F)C(F)(F)C(F)(F)C(F)(F)C(F)(F)C(F)(F)C(F)(F)C(F)(F)CCS | inactive
8 | O=C(O)C(F)(F)C(F)(F)C(F)(F)C(F)(F)C(F)(F)C(F)(F)C(F)(F)C(F)(F)Cl | inactive
9 | FC(F)(F)C(F)(F)C(F)(F)C(F)(F)C(F)(F)C(F)(F)C(F)(F)C(F)(F)F | inactive
10 | N=C(N)C(F)(F)C(F)(F)C(F)(F)C(F)(F)C(F)(F)C(F)(F)C(F)(F)F | inactive
11 | FC(F)(F)C(F)(F)C(F)(F)C(F)(F)CCI | inactive
12 | OCC(F)(F)C(F)(F)C(F)(F)C(F)F | inactive
13 | C=CC(=O)OCC(F)(F)C(F)(F)C(F)(F)C(F)(F)COC(=O)C=C | inactive
14 | O=P(O)(O)OCCC(F)(F)C(F)(F)C(F)(F)C(F)(F)C(F)(F)C(F)(F)F | inactive
15 | CC(CCl)OP(=O)(OC(C)CCl)OC(C)CCl (centres undefined) | inactive
16 | FC(F)(F)C(F)(F)C(F)(F)CI | inactive
17 | O=C(O)C(F)(F)C(F)(F)C(F)(F)F | inactive
18 | CC(C)(C)C(=O)CC(=O)C(F)(F)C(F)(F)C(F)(F)F | inactive
19 | OC[C@@H](O)[C@@H](O)[C@H](O)[C@@H](O)CO | inactive
